How the values were obtained:
[1] = target: T1, Inhibitor of nuclear factor kappa-B kinase subunit epsilon (Homo sapiens) (UniProt Q14164); details: at 1 µM;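 also: reported values are averaged percent inhibition figures against human IKKε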
T1 sequence (whole entry): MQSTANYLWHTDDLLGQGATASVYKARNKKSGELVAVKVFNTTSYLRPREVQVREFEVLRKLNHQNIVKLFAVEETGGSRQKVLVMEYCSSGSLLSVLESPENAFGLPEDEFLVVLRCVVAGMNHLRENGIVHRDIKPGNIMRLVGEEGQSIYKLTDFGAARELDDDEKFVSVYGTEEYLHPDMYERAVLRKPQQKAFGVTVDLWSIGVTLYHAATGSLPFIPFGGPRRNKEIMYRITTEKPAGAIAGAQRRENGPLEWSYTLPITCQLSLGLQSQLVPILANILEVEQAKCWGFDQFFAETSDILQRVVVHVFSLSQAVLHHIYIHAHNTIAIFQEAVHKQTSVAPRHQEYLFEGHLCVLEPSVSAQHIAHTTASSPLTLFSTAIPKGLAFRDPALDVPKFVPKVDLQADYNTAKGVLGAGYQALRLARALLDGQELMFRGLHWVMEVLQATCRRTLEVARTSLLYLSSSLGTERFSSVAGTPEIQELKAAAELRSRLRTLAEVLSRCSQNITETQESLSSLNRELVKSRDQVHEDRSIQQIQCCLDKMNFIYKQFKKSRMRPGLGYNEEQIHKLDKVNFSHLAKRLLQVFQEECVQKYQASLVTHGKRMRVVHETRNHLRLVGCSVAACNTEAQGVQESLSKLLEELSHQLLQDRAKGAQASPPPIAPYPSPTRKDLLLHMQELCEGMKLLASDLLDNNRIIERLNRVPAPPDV

[2] = target: T2, Serine/threonine-protein kinase Nek1 (Homo sapiens) (UniProt Q96PY6); details: at 0.1 µM
T2 sequence (whole entry): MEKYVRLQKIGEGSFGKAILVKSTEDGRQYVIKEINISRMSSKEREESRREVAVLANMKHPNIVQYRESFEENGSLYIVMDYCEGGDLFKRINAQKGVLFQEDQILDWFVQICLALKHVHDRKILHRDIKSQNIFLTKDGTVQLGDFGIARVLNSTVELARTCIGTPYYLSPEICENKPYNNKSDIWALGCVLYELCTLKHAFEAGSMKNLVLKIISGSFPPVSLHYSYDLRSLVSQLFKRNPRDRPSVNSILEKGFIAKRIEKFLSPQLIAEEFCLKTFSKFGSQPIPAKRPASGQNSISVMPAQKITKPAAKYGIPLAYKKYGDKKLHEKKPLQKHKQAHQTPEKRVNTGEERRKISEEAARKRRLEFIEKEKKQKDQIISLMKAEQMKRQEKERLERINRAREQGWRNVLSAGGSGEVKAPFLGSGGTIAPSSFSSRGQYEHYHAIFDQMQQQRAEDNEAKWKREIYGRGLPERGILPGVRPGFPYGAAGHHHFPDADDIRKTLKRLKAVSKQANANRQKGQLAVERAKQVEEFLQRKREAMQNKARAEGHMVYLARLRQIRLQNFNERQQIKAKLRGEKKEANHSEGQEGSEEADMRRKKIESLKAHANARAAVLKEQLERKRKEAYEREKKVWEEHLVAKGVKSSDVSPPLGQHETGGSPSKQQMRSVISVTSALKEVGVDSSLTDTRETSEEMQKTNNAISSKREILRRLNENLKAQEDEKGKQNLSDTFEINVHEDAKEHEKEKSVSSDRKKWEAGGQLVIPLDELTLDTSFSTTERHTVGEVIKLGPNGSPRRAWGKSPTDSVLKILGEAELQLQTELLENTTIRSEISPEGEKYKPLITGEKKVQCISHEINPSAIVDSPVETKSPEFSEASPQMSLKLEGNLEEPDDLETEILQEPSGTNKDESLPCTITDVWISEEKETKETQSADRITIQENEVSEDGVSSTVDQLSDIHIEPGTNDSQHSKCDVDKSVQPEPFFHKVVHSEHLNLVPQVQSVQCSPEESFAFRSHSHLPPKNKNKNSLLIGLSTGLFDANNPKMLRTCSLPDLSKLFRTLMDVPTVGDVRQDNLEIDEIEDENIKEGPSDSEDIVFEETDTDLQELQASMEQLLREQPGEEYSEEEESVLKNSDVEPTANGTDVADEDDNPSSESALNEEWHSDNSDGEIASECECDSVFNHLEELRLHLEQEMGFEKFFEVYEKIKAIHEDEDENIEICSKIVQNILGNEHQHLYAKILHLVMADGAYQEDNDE

[3] = target: T2, Serine/threonine-protein kinase Nek1 (Homo sapiens); details: at 1 µM
[4] = target: T3, Serine/threonine-protein kinase Nek2 (Homo sapiens) (UniProt P51955); details: at 0.1 µM
T3 sequence (whole entry): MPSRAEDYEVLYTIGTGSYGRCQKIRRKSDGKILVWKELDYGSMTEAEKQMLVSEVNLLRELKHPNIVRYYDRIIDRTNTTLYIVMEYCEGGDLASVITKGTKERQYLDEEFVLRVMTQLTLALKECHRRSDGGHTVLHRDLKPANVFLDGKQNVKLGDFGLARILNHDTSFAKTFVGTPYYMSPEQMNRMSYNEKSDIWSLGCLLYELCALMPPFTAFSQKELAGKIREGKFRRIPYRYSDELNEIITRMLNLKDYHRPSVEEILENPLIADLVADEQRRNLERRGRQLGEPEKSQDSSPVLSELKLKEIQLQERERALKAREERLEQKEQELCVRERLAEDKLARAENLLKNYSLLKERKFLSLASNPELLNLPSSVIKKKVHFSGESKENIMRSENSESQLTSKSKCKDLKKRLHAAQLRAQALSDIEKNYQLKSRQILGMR

[5] = target: T3, Serine/threonine-protein kinase Nek2 (Homo sapiens); details: at 1 µM
[6] = target: Serine/threonine-protein kinase Nek6 (Homo sapiens) (UniProt Q9HC98); details: at 0.1 µM
Sequence of Serine/threonine-protein kinase Nek6 (Homo sapiens) (Q9HC98 whole entry): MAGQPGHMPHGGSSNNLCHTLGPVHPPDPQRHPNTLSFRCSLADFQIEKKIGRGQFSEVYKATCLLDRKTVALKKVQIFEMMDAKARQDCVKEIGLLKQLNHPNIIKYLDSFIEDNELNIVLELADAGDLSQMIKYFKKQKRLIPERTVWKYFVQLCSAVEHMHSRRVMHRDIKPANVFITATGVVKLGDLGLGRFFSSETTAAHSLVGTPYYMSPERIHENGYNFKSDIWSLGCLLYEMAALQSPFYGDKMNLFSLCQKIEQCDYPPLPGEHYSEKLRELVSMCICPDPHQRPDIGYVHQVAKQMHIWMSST

[7] = target: Serine/threonine-protein kinase Nek6 (Homo sapiens) (UniProt Q9HC98); details: at 1 µM
[8] = target: Serine/threonine-protein kinase Nek7 (Homo sapiens) (UniProt Q8TDX7); details: at 0.1 µM
Sequence of Serine/threonine-protein kinase Nek7 (Homo sapiens) (Q8TDX7 whole entry, looked up): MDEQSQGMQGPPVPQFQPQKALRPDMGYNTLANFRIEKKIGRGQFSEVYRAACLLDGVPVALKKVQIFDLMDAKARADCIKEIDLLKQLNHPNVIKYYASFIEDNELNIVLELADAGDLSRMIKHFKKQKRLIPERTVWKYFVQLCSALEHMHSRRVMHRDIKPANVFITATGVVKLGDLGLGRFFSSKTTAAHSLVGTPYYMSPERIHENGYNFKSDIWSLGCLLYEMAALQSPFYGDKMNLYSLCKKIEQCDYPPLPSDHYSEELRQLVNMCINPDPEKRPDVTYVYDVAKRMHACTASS

[9] = target: Serine/threonine-protein kinase Nek7 (Homo sapiens) (UniProt Q8TDX7); details: at 1 µM
[10] = target: T4, Serine/threonine-protein kinase Nek9 (Homo sapiens) (UniProt Q8TD19); details: at 0.1 µM
T4 sequence (whole entry): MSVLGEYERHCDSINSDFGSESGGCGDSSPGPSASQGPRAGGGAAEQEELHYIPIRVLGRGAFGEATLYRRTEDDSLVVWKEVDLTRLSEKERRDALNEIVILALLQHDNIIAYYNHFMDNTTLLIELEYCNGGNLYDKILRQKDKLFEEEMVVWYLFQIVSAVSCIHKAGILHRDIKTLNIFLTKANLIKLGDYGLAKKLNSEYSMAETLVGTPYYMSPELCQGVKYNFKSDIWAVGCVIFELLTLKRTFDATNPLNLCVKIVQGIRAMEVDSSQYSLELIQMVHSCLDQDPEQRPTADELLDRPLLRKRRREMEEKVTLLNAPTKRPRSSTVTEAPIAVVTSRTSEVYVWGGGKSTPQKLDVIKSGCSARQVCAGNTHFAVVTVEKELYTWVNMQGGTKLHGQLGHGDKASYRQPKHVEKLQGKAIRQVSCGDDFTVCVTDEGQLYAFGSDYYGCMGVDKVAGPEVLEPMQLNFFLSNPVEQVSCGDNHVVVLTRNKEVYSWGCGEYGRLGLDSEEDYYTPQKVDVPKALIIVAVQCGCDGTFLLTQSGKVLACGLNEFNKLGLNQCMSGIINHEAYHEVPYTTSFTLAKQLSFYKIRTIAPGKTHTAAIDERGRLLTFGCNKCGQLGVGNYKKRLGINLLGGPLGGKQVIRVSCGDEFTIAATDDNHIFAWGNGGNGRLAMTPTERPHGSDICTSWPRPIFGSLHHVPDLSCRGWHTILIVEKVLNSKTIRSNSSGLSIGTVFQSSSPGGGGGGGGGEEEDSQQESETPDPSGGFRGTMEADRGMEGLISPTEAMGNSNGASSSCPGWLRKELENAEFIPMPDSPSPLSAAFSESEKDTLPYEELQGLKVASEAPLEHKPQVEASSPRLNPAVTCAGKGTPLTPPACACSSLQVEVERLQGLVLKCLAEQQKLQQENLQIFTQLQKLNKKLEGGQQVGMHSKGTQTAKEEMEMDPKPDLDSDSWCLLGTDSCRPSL

[11] = target: T4, Serine/threonine-protein kinase Nek9 (Homo sapiens); details: at 1 µM
[12] = target: Serine/threonine-protein kinase PLK1 (Homo sapiens) (UniProt P53350); details: at 0.1 µM
Sequence of Serine/threonine-protein kinase PLK1 (Homo sapiens) (P53350 whole entry): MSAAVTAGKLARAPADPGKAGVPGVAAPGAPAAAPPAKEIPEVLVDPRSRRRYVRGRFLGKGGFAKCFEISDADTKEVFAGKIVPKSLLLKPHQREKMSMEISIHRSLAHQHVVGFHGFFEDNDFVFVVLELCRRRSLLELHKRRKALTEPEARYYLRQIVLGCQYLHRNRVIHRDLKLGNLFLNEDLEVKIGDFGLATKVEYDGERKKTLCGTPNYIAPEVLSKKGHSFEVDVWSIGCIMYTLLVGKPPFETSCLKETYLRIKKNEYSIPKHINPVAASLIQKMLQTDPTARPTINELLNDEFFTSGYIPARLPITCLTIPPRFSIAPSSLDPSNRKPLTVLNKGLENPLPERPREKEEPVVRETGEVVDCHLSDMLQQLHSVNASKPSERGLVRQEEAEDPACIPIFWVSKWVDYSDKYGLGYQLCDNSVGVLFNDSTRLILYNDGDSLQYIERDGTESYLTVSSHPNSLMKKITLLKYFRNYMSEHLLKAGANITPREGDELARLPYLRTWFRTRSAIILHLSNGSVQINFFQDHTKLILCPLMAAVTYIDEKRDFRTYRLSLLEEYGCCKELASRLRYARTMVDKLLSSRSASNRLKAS

[13] = target: Serine/threonine-protein kinase PLK1 (Homo sapiens) (UniProt P53350); details: at 1 µM
[14] = target: T5, Dual specificity protein kinase TTK (Homo sapiens) (UniProt P33981); details: at 0.1 µM
T5 sequence (whole entry): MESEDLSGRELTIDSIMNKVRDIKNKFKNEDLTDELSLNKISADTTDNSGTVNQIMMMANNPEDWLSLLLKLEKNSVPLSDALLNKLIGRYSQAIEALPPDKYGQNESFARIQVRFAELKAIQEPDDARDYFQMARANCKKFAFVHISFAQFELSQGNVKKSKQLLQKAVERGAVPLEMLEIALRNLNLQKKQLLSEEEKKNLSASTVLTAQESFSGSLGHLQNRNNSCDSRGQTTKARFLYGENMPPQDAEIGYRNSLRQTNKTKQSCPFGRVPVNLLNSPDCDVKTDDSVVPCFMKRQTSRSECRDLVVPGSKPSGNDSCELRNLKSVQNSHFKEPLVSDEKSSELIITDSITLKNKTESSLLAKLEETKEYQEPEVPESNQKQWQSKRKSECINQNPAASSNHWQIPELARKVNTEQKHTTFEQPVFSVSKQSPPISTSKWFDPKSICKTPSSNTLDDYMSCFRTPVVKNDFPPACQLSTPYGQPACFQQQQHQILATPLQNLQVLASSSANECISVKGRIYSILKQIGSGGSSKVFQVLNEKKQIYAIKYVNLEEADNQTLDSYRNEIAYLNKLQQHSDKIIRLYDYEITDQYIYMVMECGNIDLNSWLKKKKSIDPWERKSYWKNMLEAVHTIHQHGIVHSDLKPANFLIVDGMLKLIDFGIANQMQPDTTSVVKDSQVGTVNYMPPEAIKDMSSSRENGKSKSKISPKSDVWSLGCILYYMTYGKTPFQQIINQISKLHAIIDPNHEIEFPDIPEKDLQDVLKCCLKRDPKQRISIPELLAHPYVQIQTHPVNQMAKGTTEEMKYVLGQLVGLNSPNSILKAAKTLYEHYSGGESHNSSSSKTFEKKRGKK

[15] = tested on: T6, Receptor-type tyrosine-protein kinase FLT3 (Homo sapiens), P36888 [D835Y]; details: at 1 µM
T6 sequence (whole entry): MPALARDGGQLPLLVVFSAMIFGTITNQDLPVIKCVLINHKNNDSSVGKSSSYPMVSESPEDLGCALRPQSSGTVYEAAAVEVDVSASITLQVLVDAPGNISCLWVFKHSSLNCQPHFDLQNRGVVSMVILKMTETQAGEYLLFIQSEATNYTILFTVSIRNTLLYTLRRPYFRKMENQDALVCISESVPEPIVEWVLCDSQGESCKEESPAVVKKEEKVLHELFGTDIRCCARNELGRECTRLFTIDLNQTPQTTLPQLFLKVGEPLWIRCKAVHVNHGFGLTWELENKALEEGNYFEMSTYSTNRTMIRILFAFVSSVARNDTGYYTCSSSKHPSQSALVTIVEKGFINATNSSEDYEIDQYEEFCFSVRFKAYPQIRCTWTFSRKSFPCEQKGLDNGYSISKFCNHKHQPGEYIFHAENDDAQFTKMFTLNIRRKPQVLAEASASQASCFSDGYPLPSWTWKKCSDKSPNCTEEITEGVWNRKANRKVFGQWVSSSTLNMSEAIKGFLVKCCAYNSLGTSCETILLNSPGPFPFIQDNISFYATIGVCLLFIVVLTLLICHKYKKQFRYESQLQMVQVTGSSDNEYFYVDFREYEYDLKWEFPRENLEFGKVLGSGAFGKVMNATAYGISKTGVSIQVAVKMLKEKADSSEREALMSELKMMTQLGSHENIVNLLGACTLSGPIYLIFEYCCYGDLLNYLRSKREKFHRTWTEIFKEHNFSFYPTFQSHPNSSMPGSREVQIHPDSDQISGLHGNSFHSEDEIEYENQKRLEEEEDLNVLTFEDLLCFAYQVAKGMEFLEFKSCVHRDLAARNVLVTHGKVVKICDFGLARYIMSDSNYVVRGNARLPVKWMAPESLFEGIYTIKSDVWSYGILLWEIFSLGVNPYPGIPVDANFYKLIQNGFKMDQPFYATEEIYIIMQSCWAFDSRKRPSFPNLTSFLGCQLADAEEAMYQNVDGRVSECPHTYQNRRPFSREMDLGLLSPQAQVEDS

[16] = target: Vascular endothelial growth factor receptor 3 (Homo sapiens) (UniProt P35916); details: at 0.1 µM
Sequence of Vascular endothelial growth factor receptor 3 (Homo sapiens) (P35916 whole entry): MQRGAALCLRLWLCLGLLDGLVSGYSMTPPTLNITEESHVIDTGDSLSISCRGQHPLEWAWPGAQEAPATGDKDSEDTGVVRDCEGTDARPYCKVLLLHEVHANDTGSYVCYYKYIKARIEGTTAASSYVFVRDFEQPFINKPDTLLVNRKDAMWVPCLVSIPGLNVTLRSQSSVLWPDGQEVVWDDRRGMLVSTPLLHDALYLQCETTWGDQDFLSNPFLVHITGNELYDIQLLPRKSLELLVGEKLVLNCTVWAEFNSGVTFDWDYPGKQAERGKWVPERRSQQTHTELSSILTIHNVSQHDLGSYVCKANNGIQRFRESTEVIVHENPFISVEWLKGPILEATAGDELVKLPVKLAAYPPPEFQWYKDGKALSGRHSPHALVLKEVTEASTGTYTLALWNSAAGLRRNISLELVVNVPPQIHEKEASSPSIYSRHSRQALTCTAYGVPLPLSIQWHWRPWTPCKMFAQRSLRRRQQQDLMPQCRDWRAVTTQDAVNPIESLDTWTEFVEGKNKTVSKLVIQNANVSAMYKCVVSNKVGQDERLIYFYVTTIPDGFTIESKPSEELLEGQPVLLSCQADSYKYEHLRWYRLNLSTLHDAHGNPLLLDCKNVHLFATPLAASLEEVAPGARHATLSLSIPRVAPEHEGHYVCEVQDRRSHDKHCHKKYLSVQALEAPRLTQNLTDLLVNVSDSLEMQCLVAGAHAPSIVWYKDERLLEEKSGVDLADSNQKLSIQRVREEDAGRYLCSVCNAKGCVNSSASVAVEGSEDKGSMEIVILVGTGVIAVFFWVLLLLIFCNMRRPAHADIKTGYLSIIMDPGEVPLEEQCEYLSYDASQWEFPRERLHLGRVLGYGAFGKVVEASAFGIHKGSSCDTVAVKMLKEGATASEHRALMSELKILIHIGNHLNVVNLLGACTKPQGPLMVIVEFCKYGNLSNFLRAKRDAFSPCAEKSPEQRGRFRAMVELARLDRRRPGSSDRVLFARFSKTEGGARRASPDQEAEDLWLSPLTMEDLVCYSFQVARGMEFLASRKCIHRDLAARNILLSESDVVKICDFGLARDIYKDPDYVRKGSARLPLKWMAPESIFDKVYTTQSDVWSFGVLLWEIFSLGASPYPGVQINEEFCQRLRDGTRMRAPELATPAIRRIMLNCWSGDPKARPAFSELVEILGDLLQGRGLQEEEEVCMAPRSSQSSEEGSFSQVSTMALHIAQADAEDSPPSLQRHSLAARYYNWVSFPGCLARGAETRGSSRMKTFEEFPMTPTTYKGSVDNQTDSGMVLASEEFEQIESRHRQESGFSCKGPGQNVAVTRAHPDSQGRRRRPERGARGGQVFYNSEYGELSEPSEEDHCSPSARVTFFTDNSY

[17] = target: Vascular endothelial growth factor receptor 3 (Homo sapiens) (UniProt P35916); details: at 1 µM
[18] = target: Macrophage colony-stimulating factor 1 receptor (Homo sapiens) (UniProt P07333); details: at 0.1 µM
Sequence of Macrophage colony-stimulating factor 1 receptor (Homo sapiens) (P07333 whole entry): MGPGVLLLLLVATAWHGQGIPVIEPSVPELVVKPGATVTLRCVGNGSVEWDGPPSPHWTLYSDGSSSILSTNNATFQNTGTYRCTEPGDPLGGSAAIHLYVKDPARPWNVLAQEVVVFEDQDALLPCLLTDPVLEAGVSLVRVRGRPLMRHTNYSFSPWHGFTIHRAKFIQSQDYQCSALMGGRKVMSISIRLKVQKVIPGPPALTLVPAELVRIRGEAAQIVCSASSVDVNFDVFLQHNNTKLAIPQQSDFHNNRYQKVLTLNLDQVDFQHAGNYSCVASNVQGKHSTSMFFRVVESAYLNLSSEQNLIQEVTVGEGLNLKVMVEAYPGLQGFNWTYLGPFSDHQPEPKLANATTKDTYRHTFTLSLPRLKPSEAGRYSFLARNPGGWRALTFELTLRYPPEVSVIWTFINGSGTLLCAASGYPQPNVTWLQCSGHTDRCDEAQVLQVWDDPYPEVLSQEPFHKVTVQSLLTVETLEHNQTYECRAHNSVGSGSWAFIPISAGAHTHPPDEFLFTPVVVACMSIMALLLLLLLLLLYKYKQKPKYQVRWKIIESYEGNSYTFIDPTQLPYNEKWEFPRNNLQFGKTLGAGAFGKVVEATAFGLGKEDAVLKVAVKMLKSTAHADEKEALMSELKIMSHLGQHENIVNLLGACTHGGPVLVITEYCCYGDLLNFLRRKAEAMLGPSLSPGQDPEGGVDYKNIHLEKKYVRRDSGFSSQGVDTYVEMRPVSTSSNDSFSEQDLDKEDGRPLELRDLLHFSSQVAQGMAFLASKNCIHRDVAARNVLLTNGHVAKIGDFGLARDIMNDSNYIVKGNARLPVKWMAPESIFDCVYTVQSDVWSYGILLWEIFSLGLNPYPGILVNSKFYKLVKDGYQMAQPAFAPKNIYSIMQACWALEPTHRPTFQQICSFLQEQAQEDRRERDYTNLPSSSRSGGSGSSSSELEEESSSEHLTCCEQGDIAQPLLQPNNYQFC

[19] = target: Macrophage colony-stimulating factor 1 receptor (Homo sapiens) (UniProt P07333); details: at 1 µM
[20] = target: Tyrosine-protein kinase Fyn (Homo sapiens) (UniProt P06241); details: at 0.1 µM
Sequence of Tyrosine-protein kinase Fyn (Homo sapiens) (P06241 2-537 limits assumed): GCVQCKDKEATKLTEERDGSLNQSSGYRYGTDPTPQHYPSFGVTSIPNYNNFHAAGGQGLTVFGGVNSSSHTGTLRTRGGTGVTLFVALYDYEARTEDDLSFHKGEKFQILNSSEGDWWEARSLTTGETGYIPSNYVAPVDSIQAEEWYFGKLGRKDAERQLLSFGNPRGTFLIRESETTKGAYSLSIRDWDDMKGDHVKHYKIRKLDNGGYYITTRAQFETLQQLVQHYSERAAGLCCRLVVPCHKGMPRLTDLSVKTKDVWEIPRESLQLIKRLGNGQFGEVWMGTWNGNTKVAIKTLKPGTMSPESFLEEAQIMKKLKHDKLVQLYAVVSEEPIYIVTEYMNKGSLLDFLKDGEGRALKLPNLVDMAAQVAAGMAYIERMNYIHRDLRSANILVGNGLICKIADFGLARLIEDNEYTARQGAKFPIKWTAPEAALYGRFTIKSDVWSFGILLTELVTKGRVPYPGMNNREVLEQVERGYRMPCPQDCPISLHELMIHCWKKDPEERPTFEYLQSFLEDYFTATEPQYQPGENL

Structure (SMILES)	inhibition [1]	inhibition [2]	inhibition [3]	inhibition [4]	inhibition [5]	inhibition [6]	inhibition [7]	inhibition [8]	inhibition [9]	inhibition [10]	inhibition [11]	inhibition [12]	inhibition [13]	inhibition [14]	inhibition [15]	inhibition [16]	inhibition [17]	inhibition [18]	inhibition [19]	inhibition [20]
NC(=O)c1sc(-n2cnc3cc(C(F)(F)F)ccc32)cc1OCc1ccccc1Br	3.62%	1.03%	1.9%	2.62%	3.63%	-1.58%	-0.03%	-3.9%	3.69%	8.36%	10.3%	21%	69.5%	2.94%	4.97%	2.24%	4.4%	-0.7%	3.85%	2.13%
COc1cccc(COc2cc(-n3cnc4ccccc43)sc2C(N)=O)c1	-7.06%	0.41%	4.13%	8.56%	1.43%	1.63%	-0.37%	0.3%	0.66%	0.4%	8.39%	66.5%	92.2%	3.72%	-4.13%	-2.19%	4.75%	-8.31%	-1.4%	0%
CCn1c(-c2nonc2N)nc2c(C#CC(C)(C)O)ncc(OC[C@@H]3CCCN3)c21	98.7%	0.01%	0.55%	0.12%	0.91%	1.04%	0.79%	-0.99%	-0.58%	-1.1%	0.02%	-0.2%	-3.86%	4.43%	-3.96%	4.88%	33.9%	-2.54%	1.4%	0.24%
